ugtP null kill: compounds lethal to S. aureus RN4220 ugtP deletion mutant | growth inhibition, % (test concentration not listed) | 330,000 tested, 0.54% active | OD600 growth, 16 h; in the data active = growth inhibition above about 68%;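 also: plate controls were untreated wells for no effect and antibiotic for full effect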
PrP 5UTR inh: suppresses PrP 5' UTR mRNA reporter expression | cell-based PrP 5' UTR mRNA reporter, plate reader | inhibition, % (test concentration not listed) | 340,000 tested, 0.35% active; in the data active = inhibition above about 52%; also: 0 = median of the neutral control wells
RN4220 kill: kills Staphylococcus aureus RN4220; S. aureus RN4220 growth, OD600, 16 h; inhibition, % (no concentration beside the values); 330,000 tested, 0.33% active; in the data active = inhibition above about 85%;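 also: plate controls were untreated cells for no effect and reference antibiotic for full effect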
PfHsp40 rescue: compounds rescuing yeast from Plasmodium falciparum HSP40 toxicity | growth rescue, % at 12.5 µM | S. cerevisiae expressing PfHsp40, growth rescue, ATP luminescence | 340,000 tested, 0.68% active | AID 504582; in the data active = growth rescue above about 28%, passing the limit was not always enough;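 also: yeast W303a lacking pdr1 and pdr3 grown in galactose medium; growth measured after three days at 30 °C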
TcdB inh: blocks C. difficile toxin B glycohydrolase activity. TcdB glycohydrolase enzymatic assay, plate reader. inhibition, % at 9.99 µM. 350,000 tested, 0.24% active; in the data active = inhibition above about 10%
* marks the source's active call; other numbers are inactive results; nt = not tested or not shown. A selection: hits, their analogues and other compounds. The true share with any hit is near 1.2%.

SMILES	ugtP null kill	PrP 5UTR inh	RN4220 kill	PfHsp40 rescue	TcdB inh
Cc1ccc2[nH]c(=O)c(C3C(C#N)=C(N)Oc4c3ccc3cccnc43)cc2c1 (stereo not drawn)	-13.6	-15.1	7.9	84.4*	nt
COc1ccc(Cl)cc1CN1CCN(c2nc(C)cc(C)c2C#N)CC1	99.6*	5.0	98.5*	-0.2	nt
O=C(Nc1ccc(Cl)cc1C(=O)O)c1ccc2c(c1)C(=O)N(Cc1ccco1)C2=O	99.8*	-14.0	66.3	4.6	nt
C[C@@H]1CN([C@@H](C)CO)C(=O)c2cc(NS(=O)(=O)c3ccccc3)ccc2O[C@@H](C)CCCCO[C@H]1CN(C)C(=O)c1ccccc1	nt	nt	nt	nt	0.0
OC(Cn1cncn1)(c1ccc(F)cc1)c1ccc(Cl)cc1 (stereo not drawn)	-4.1	-34.4	-0.1	108.3*	0.3
COc1ccc(-c2nc3c4c(ncn3n2)-c2ccccc2CC42CCCC2)cc1	nt	-23.9	nt	-0.8	-0.6
CC(=O)N(C)C[C@@H]1Oc2cc(C#CCC3CCCC3)ccc2S(=O)(=O)N([C@@H](C)CO)C[C@H]1C	nt	nt	nt	nt	1.2
C[C@@H]1CN([C@H](C)CO)C(=O)c2cccc(NC(=O)C3CC3)c2O[C@@H]1CN(C)C	nt	nt	nt	nt	-7.3
COc1cccc(N/N=C/c2cccc(Br)c2O)c1	nt	-117.2	nt	15.9	0.2
O=[N+]([O-])c1ccc(NN=Cc2cc(Br)ccc2O)nc1	93.2*	4.8	58.9	22.0	0.4
COC(=O)C1=C(c2ccccc2)CC2CCC1N2C(=O)NCCNC(C)=O (stereo not drawn)	-0.2	nt	3.1	nt	nt
CC(Oc1ccc(Cl)cc1)C(=O)NNC(=S)NC(=O)c1ccco1 (stereo not drawn)	54.0	7.2	69.2	68.3*	-0.4
CC1CCC(C(C)C)C(OC(=O)CSc2nccc(=O)[nH]2)C1 (stereo not drawn)	-12.6	-18.9	12.0	0.8	nt
CC=Cc1ccc2n(c1=O)C[C@H]1[C@H](CO)[C@@H](C(=O)N[C@@H](C)c3ccccc3)[C@@H]2N1Cc1cncnc1 (mixture of isomers)	nt	nt	nt	nt	2.0
N#Cc1ncc(N=Cc2ccc(N(CCCl)CCCl)cc2)s1	2.5	-9.6	3.4	-0.1	1.2
CC(=NNC(=O)c1ccoc1C)c1ccc(N2CCOCC2)cc1	7.9	nt	3.1	nt	nt
O/N=C/c1ccccc1OCc1ccc(Cl)cc1	nt	-28.1	nt	237.0*	nt
COc1ccc(-c2nn(-c3ccccc3)cc2C(=O)NN=Cc2ccc([N+](=O)[O-])o2)cc1	99.9*	nt	96.6*	nt	nt
CC(=NNC(=O)c1cc(Br)ccc1O)c1ccccn1	-7.0	nt	13.9	nt	nt
O=C(CCNC(=O)c1ccccc1Cl)NNC(=O)c1ccccc1O	2.0	-10.8	0.3	0.7	2.1
Cc1noc(C)c1NC(=O)Nc1ccc2c(c1)C(=O)N(C)[C@H]1CC[C@H](CC(=O)N[C@@H]3CCN(Cc4ccccc4)C3)O[C@H]1CO2	nt	nt	nt	nt	-1.3
CCCCN=C1CC(C)(C)CC(=O)/C1=C(\O)CCC	-0.2	nt	2.6	nt	nt
CC(C)(C)NC(=O)c1cccc(NC(=O)c2ccc3c(c2)C(=O)N(C(C)(C)C)C3=O)c1	-0.2	-12.8	2.1	4.7	0.1
Cc1c(Cl)cccc1NC(=S)NN=Cc1ccccc1Cl	22.4	nt	-6.2	nt	nt
CCCCCCCCCCCCN1[C@@H](CC(=O)O)c2cc(F)ccc2S1(=O)=O	nt	-4.7	nt	49.2*	-1.5
SMILES	ugtP null kill	PrP 5UTR inh	RN4220 kill	PfHsp40 rescue	TcdB inh
Cc1nc2ccccn2c1-c1ccnn1S(=O)(=O)c1ccc(F)cc1	-5.2	-12.8	0.1	0.4	15.4*
CCC1=NN(C(=O)c2ccc(C)cc2)C(O)(c2ccc(Br)cc2)C1 (stereo not drawn)	-7.0	-15.5	0.3	1.3	nt
Cc1nc(SCC(=O)N2CCNC2=O)c(C#N)c(C)c1C	nt	nt	nt	nt	12.7*
O=C(Sc1cccc2cccnc12)c1ccccc1Br	nt	28.8	nt	119.0*	-0.1
O=C(N/N=C/c1cc2c3c(c1O)CCCN3CCC2)c1ccccc1O	nt	33.4	nt	175.6*	0.0
C[C@@H](NC(=O)[C@@H]1[C@@H](CO)[C@@H]2Cn3c(ccc(-c4ccccc4)c3=O)[C@H]1N2C)c1ccccc1	nt	nt	nt	nt	-1.0
CO[C@H]1CN(C)C(=O)c2cc(NC(=O)C3CCCCC3)ccc2OC[C@@H](C)N(C)C[C@H]1C	nt	nt	nt	nt	-0.3
CN(C)S(=O)(=O)Oc1cccc(C(=O)Nc2ccc(Cl)c(Cl)c2)c1	-13.1	-110.2	-3.5	233.3*	nt

Assay outcomes (PubChem BioAssay)
